Source: PubChem BioAssay (Tox21)
Results filed as inconclusive are left out. Calls of active or inactive are those of the source. Unless noted, calls follow the shape of the dose curve; as a rule, active = well fitted curve in the direction sought with a large enough effect in the repeat runs; inconclusive = weak or mixed curves; inactive = no such curve, though single readings can be large; an effect the other way counts as inactive or inconclusive.

Experiments:
[1] = qHTS assay for small molecule agonists of the p53 signaling pathway (AID 651631; calls by dose curve; also: nearly all actives have a fitted effect of over 15% in size)
Summary of the method: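 HCT-116 p53RE-bla reporter line, 16 h compound treatment at 37 °C, then fluorescence after 2 h with B/G FRET substrate.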

[2] = qHTS assay for small molecules that induce genotoxicity in human embryonic kidney cells expressing luciferase-tagged ATAD5 (AID 651632); also: nearly all actives have a fitted effect of over 15% in size
Summary of the method: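 Luminescent reporter readout, HEK293T ATAD5-luc line: 16 hr drug exposure (37C, 5% CO2) followed by Amplite, 30 min RT.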

[3] = qHTS assay for small molecule agonists of the p53 signaling pathway - cell viability (AID 651633; calls by dose curve;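 also: p53RE-bla HCT reporter cells with a stable beta-lactamase p53 reporter; series mostly up to about 83 µM; nearly all actives have a fitted effect of over 30% in size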)
Summary of the method: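 p53RE-bla cells were treated with compound for 16 hours at 37 C. Cytotoxicity was then measured as CellTiter-Glo luminescence after 30 min at room temperature.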

[4] = qHTS assay for small molecules that induce genotoxicity in human embryonic kidney cells expressing luciferase-tagged ATAD5 - cell viability (AID 651634; calls by dose curve; also: nearly all actives have a fitted effect of over 25% in size)
Summary of the method: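 Viability read: CellTiter-Fluor fluorescence, 30 min at 37C. Cells: HEK293T, luciferase-tagged ATAD5. Exposure: 15.5 hr, 37C, 5% CO2, compound or DMSO vehicle.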

[5] = qHTS assay for small molecule disruptors of the mitochondrial membrane potential - cell viability (AID 720634; calls by dose curve;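 also: human HepG2 liver cancer cells; series mostly up to about 83 µM; nearly all actives have a fitted effect of over 20% in size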)
Summary of the method: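 HepG2, 1 hr compound, 37 C. ATP luminescence via CellTiter-Glo, 30 min RT, same well as m-MPI.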

[6] = qHTS assay for small molecule disruptors of the mitochondrial membrane potential (AID 720635)
Summary of the method: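 HepG2 cells exposed to compound 1 hr at 37C, then Mito-MPS dye 30 min. Ratio read of aggregate (540/590 nm) versus monomer (490/535 nm) fluorescence.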

[7] = qHTS assay to test for compound auto fluorescence at 590 nm (red) in HepG2 cells (AID 720674)
Summary of the method: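 Fluorescence at 590 nm emission following 540 nm excitation was recorded from HepG2 wells one hour after compound transfer, with DMSO-only wells as vehicle and Rose Bengal sodium equivalency as the scale.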

[8] = qHTS assay to test for compound auto fluorescence at 535 nm (green) in HepG2 cells (AID 720675)
[9] = qHTS assay to test for compound auto fluorescence at 460 nm (blue) in HEK293 cells (AID 720678)
Summary of the method: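 HEK293, 2,000 cells/well, 10% dialyzed FBS; attach 4-5 hr 37C; pin compound or DMSO; o/n 37C/5% CO2; fluorescence 405/460 nm; triamterene-equivalent units.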

[10] = qHTS assay to test for compound auto fluorescence at 590 nm (red) in HEK293 cells (AID 720679)
Summary of the method: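 Intensity at 540nm excitation and 590nm emission is reported as Rose Bengal sodium-equivalent autofluorescence. Measurements followed overnight exposure (37C, 5% CO2) of HEK293 cells, 2,000 per well, to 23 nL compound.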

[11] = qHTS assay to test for compound auto fluorescence at 535 nm (green) in HEK293 cell free culture (AID 720682)
Summary of the method: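 Steps: dispense DMEM/10% FBS into empty wells; pin in compound or DMSO; measure fluorescence at 485/535 nm. Values are fluorescein equivalents.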

[12] = qHTS assay to test for compound auto fluorescence at 590 nm (red) in HEK293 cell free culture (AID 720683)
Summary of the method: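 Cell-free wells of DMEM with 10% FBS received compound, and intrinsic fluorescence was read at excitation/emission 540/590 nm. Values expressed as equivalence to Rose Bengal sodium.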

[13] = qHTS assay to test for compound auto fluorescence at 590 nm (red) in HepG2 cell free culture (AID 720684)
Summary of the method: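 Compound was pinned into wells holding MEM with 10% FBS and no cells, and red fluorescence was read at Ex/Em 540/590 nm. Signal is expressed as auto fluorescence equivalency relative to Rose Bengal sodium.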

[14] = qHTS assay to test for compound auto fluorescence at 460 nm (blue) in HepG2 cell free culture (AID 720685)
Summary of the method: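 Compound (23 nL) or DMSO pinned into cell-free MEM with 10% FBS; blue fluorescence read at 405/460 nm excitation/emission, expressed as auto-fluorescence equivalency to triamterene.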

[15] = qHTS assay to test for compound auto fluorescence at 535 nm (green) in HepG2 cell free culture (AID 720686)
[16] = qHTS assay to test for compound auto fluorescence at 460 nm (blue) in HepG2 cells (AID 720687)
Summary of the method: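 HepG2 cells in MEM with 10% FBS, attached overnight at 37 C, were exposed to compound or DMSO for 1 hr at 37 C, 5% CO2. Blue fluorescence was read at 405/460 nm, with triamterene as reference fluorophore.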

[17] = biological target: Glucocorticoid receptor (Homo sapiens) (UniProt P04150); assay: qHTS assay to identify small molecule agonists of the glucocorticoid receptor (GR) signaling pathway (AID 720691; active = well fitted activation curve with a large enough effect in the signal ratio in the repeat runs, not every such curve was filed as active; the % refers to the signal ratio)
Sequence of Glucocorticoid receptor (Homo sapiens) (P04150 whole entry, looked up): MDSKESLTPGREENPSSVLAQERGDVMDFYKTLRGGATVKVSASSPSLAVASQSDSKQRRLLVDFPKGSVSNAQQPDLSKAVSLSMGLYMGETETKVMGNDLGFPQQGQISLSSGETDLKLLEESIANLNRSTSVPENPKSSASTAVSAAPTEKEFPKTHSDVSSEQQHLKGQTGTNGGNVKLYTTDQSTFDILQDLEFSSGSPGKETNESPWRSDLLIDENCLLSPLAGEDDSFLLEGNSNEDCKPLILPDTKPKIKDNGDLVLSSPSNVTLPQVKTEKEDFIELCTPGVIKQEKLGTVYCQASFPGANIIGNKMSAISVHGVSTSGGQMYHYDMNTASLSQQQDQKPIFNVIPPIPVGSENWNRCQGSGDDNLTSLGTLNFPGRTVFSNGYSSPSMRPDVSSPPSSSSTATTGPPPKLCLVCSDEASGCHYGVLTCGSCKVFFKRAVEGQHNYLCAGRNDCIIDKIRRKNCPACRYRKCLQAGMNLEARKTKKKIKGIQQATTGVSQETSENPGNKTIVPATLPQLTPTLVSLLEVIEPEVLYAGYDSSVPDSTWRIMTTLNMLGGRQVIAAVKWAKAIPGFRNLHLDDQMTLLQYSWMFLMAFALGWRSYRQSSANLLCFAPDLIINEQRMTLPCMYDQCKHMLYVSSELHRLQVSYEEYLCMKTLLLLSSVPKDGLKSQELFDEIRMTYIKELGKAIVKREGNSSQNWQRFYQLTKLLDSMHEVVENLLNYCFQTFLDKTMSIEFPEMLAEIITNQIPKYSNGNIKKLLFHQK
Summary of the method: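 qHTS in GR-bla HeLa cells: 4 h settling at 37 C/5% CO2, 18 h compound incubation at 37 C, 2 h LiveBLAzer B/G FRET substrate at room temperature, fluorescence intensity measured.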

[18] = biological target: Glucocorticoid receptor (Homo sapiens) (UniProt P04150); assay: qHTS assay to identify small molecule antagonists of the glucocorticoid receptor (GR) signaling pathway (AID 720692; active = well fitted inhibition curve with a large enough effect in the signal ratio in the repeat runs, not every such curve was filed as active; the % refers to the signal ratio)
Summary of the method: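 Inhibition of glucocorticoid signalling is measured in HeLa cells with a GRE-controlled beta-lactamase reporter; cells are co-treated with compound and 5 nM dexamethasone (final) for 18 h before FRET substrate readout.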

[19] = qHTS assay to test for compound auto fluorescence at 535 nm (green) in HEK293 cells (AID 720680)
[20] = qHTS assay to test for compound auto fluorescence at 460 nm (blue) in HEK293 cell free culture (AID 720681)
Summary of the method: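 Compounds were added to cell-free DMEM with 10% FBS and fluorescence read directly. The blue channel used 405 nm excitation and 460 nm emission, with triamterene as the reference fluorophore.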
% is scaled to controls: 0 for no effect and ±100 for the full control effect.

Cn1c(=O)c2c(ncn2CC(O)CO)n(C)c1=O (configuration not stated)
inactive: Potency [1] | Potency [2] | Potency [3] | Potency [4] | Potency [5] | Potency [6] | fluorescence, relative to Rose Bengal [7] 0.442% [at 18.6 µM] | fluorescence, % of fluorescein control [8] -0.21% [at 18.6 µM] | fluorescence, % of triamterene [9] -0.206% [at 18.6 µM] | fluorescence, % of fluorescent control [10] -0.424% [at 18.6 µM] | activity change [11] -0.0177% [at 18.6 µM] | fluorescence, % of fluorescent control [12] 0.293% [at 18.6 µM] | fluorescence, % of Rose Bengal [13] -0.139% [at 18.6 µM] | fluorescence, % of fluorescent control [14] -0.106% [at 18.6 µM] | fluorescence, % of fluorescein control [15] -0.0139% [at 18.6 µM] | fluorescence, % of fluorescent control [16] -0.0218% [at 18.6 µM] | Potency [17] | Potency [18]

O=S(=O)(O)c1ccc(O)c2ncccc12
inactive: Potency [1] | Potency [2] | Potency [3] | Potency [4] | Potency [5] | Potency [6] | outcome [7] | outcome [8] | Potency [9] | outcome [10] | outcome [19] | Potency [20] | outcome [12] | outcome [13] | Potency [14] | outcome [15] | Potency [16] | Potency [17]

C=Cc1c(C)c2cc3[nH]c(cc4nc(cc5nc(cc1[nH]2)C(C)=C5CCC(=O)O)C(CCC(=O)O)=C4C)c(C)c3C=C
inactive: Potency [1] | Potency [2] | Potency [3] | Potency [4] | Potency [5] | Potency [6] | outcome [7] | outcome [8] | Potency [9] | outcome [10] | Potency [20] | outcome [11] | outcome [12] | outcome [13] | Potency [14] | outcome [15] | Potency [17] | Potency [18]

Cc1ccc(C)o1
inactive: Potency [1] | Potency [2] | Potency [3] | Potency [4] | Potency [5] | Potency [6] | outcome [7] | outcome [8] | Potency [9] | outcome [10] | outcome [19] | Potency [20] | outcome [11] | outcome [12] | outcome [13] | Potency [14] | outcome [15] | Potency [16] | Potency [17] | Potency [18]

NCCCOCCOCCOCCCN
inactive: Potency [1] | Potency [2] | Potency [3] | Potency [4] | Potency [5] | Potency [6] | outcome [7] | outcome [8] | Potency [9] | outcome [10] | outcome [19] | outcome [11] | outcome [12] | Potency [14] | outcome [15] | Potency [16] | Potency [17]

CC(=O)NCCCS(=O)(=O)O
inactive: Potency [1] | Potency [2] | Potency [3] | Potency [4] | Potency [5] | Potency [6] | outcome [7] | outcome [8] | Potency [9] | outcome [19] | Potency [20] | outcome [11] | outcome [12] | outcome [13] | Potency [14] | outcome [15] | Potency [17]

Cc1c(Cn2ccnc2)c2ccccc2n1CCC(=O)O
inactive: Potency [1] | Potency [2] | Potency [3] | Potency [4] | Potency [5] | Potency [6] | outcome [7] | outcome [8] | Potency [9] | outcome [19] | Potency [20] | outcome [11] | outcome [12] | outcome [13] | Potency [14] | outcome [15] | Potency [16] | Potency [17]

CCCCCCCCCCCCCCCC(=O)OC/C=C(C)/C=C/C=C(C)/C=C/C1=C(C)CCCC1(C)C
inactive: Potency [1] | Potency [2] | Potency [3] | Potency [4] | Potency [5] | Potency [6] | outcome [7] | outcome [8] | Potency [9] | outcome [10] | outcome [19] | Potency [20] | outcome [11] | outcome [12] | outcome [13] | Potency [14] | outcome [15] | Potency [16] | Potency [17]

NC(=S)N/N=C/c1cccnc1
inactive: Potency [1] | Potency [2] | Potency [3] | Potency [4] | Potency [5] | Potency [6] | outcome [7] | outcome [8] | Potency [9] | outcome [10] | outcome [19] | Potency [20] | outcome [11] | outcome [12] | outcome [13] | Potency [14] | outcome [15] | Potency [17] | Potency [18]

CCOC(=O)CC(=O)c1cc(F)c(Cl)nc1Cl
inactive: Potency [1] | Potency [2] | Potency [3] | Potency [4] | Potency [5] | Potency [6] | outcome [7] | outcome [8] | Potency [9] | outcome [10] | outcome [19] | outcome [11] | outcome [12] | Potency [14] | outcome [15] | Potency [16] | Potency [17] | Potency [18]

CCCC[C@H]1CN(CC2CCOCC2)C(=O)OC12CCN(C1(C)CCN(C(=O)c3c(C)ncnc3C)CC1)CC2
inactive: Potency [1] | Potency [2] | Potency [3] | Potency [4] | Potency [5] | Potency [6] | outcome [7] | outcome [8] | Potency [9] | outcome [10] | outcome [19] | Potency [20] | outcome [11] | outcome [12] | outcome [13] | Potency [14] | outcome [15] | Potency [16]

O=c1c2ccccc2nnn1CCl
inactive: Potency [1] | Potency [2] | Potency [3] | Potency [4] | Potency [5] | Potency [6] | outcome [7] | outcome [8] | Potency [9] | outcome [19] | Potency [20] | outcome [11] | outcome [12] | outcome [13] | Potency [14] | outcome [15] | Potency [16] | Potency [17] | Potency [18]

Cn1c(N)nc2nc[nH]c2c1=O
inactive: Potency [1] | Potency [2] | Potency [3] | Potency [4] | Potency [5] | Potency [6] | outcome [7] | outcome [8] | Potency [9] | outcome [10] | outcome [19] | Potency [20] | outcome [12] | outcome [13] | Potency [14] | outcome [15] | Potency [16] | Potency [17]

CCOC(=S)SSC(=S)OCC
inactive: Potency [1] | Potency [2] | Potency [3] | Potency [4] | Potency [5] | Potency [6] | outcome [7] | outcome [8] | Potency [9] | outcome [10] | outcome [19] | Potency [20] | outcome [11] | outcome [12] | outcome [13] | Potency [14] | outcome [15] | Potency [16] | Potency [17] | Potency [18]
